Assay outcomes as filed in PubChem.
Rab9 prom act: qHTS Assay for Rab9 Promoter Activators; Potency, µM (highest dose often 9.22 µM), for the others: top-dose activation, negative = inhibition, hits mostly activators; Huh7 Rab9 promoter-luciferase reporter, luminescence, 24 h; AID 485297, 2010; actives 2.8% (n = 320,000); also: % of control where 0% means no effect; nearly all actives have a fitted effect of over 60% in size
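Rab9 promoter-driven luciferase in stably transfected Huh7 cells; 1500 cells/well rested 2 h, exposed to compound in DMSO for 24 h at 37 °C, 5% CO2. Luminescence read 10 min after adding luciferase reagent at ambient temperature.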
FLuc modulator: qHTS profiling assay for firefly luciferase inhibitor/activator using purifed enzyme and Km concentrations of substrates (counterscreen for miR-21 project) | Luciferin 4-monooxygenase (Photinus pyralis), P08659 | purified FLuc, Km substrates, luminescence inhibition | Potency, µM (top dose mostly 57.5 µM), inactives show at the top dose activity change, negative = inhibition, hits mostly inhibitors | actives 6.9% (n = 360,000) | AID 588342, 2011;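 also: plate controls were vehicle for no effect and reference inhibitor for full effect; nearly all actives have a fitted effect of over 55% in size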
Target sequence (P08659 whole entry, looked up): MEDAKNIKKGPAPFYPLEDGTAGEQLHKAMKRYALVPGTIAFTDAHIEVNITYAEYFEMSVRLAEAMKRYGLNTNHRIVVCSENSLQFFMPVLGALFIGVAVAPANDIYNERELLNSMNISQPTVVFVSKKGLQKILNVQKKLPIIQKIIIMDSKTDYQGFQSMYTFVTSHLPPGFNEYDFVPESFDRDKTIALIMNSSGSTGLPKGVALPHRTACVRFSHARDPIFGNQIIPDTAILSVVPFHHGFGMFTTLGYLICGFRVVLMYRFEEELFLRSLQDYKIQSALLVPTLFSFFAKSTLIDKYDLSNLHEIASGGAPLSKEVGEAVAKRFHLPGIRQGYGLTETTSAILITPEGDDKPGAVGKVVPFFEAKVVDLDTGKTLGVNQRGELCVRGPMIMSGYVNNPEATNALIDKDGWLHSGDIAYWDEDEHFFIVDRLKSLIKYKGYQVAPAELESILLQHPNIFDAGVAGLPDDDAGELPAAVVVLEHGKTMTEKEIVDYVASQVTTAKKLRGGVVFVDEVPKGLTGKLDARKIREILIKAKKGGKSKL
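Biochemical qHTS of compounds, final roughly 60 µM downward over six points, against 10 nM purified firefly luciferase using Km concentrations of substrates (10 uM D-luciferin, 10 uM ATP) in Tris acetate pH 7.5 buffer; luminescence output.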
ELG1 genotoxic: qHTS screen for small molecules that induce genotoxicity in human embryonic kidney (HEK293T) cells expressing luciferase-tagged ELG1; Potency, µM (highest dose often 46 µM), inactives show top-dose activity change, positive = activation, hits mostly activators; HEK293T ELG1-luciferase reporter, luminescence, 16 h; actives 1.3% (n = 330,000); also: % of control where 0% means no effect; nearly all actives have a fitted effect of over 60% in size
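Cells (2,000/well) expressing the ELG1-luciferase fusion are dosed by pin tool and kept 16 hr at 37 °C, 5% CO2. Signal comes from ONE-Glo luciferase reagent after 30 min at room temperature.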
NPC1 promoter act: qHTS Assay for NPC1 Promoter Activators | Huh7 NPC1 promoter luciferase reporter, 24 h | Potency, µM (highest dose often 9.22 µM), for the others: at the highest dose activation, usual class: activators | actives 2.4% (n = 320,000); also: % of control where 0% means no effect; nearly all actives have a fitted effect of over 60% in size
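Stably transfected Huh7 (NPC1 promoter→luciferase), 1500 cells/well in Opti-MEM + 10% FBS, 2 h settle, then compound 24 h at 37 °C. Luminescence after 10 min with Amplite reagent.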
SMN2 splice enh: qHTS Assay for Enhancers of SMN2 Splice Variant Expression | HEK293 SMN2-luciferase splicing reporter, luminescence, 30-36 h | Potency, µM (titrated, usually from 46.1 µM), inactives show at the highest dose activity change, positive = activation, usual class: activators | actives 2.8% (n = 210,000) | AID 1458, 2008; also: % of control where 0% means no effect; nearly all actives have a fitted effect of over 55% in size
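HEK293 cells carry an SMN2 minigene-luciferase reporter in which exon 7 inclusion puts luciferase in frame. Cells were seeded at 2000 cells/well, attached for 10-12 hours, then exposed to compounds for 30-36 hours at 37C before ONE-Glo luminescence.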
Luc counter: Counterscreen for Luciferase (Kinase-Glo TM) Inhibition. Luciferin 4-monooxygenase (Photuris pensylvanica), Q27757. Kinase-Glo luciferase, ATP luminescence, 8 min. Potency, µM (top dose mostly 38.3 µM), without a hit: at the top dose activity change, negative = inhibition, usual class: inhibitors. actives 0.28% (n = 200,000). AID 1379, 2008; also: % is scaled to controls: 0 for no effect and ±100 for the full control effect; nearly all actives have a fitted effect of over 60% in size
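Compound is pinned into ATP-containing buffer (10 uM ATP, imidazole pH 7.2, 7 mM MgCl2). Kinase-Glo luciferase reagent is then added. Light output is recorded following an 8-min room-temperature incubation.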
An asterisk follows results filed as active; ? = inconclusive; / = no result given; [ ] = remark or other dose. Compounds with a hit are over-represented: about 7.3% of the library has one in this group of screens. Calls follow the shape of the dose curve; as a rule, active = well fitted curve in the direction sought with a large enough effect; inconclusive = small, poorly fitted or top-dose-only effect, or another doubt; inactive = no such curve, though single readings can be large; an effect the other way counts as inactive or inconclusive. Potency is read from the fitted curve at half-maximal effect.

SMILES	Rab9 prom act	FLuc modulator	ELG1 genotoxic	NPC1 promoter act	SMN2 splice enh	Luc counter
C/C=C\C=C/C(=O)Nc1cccc(C2=NOC3(C2)C[C@@H](C(N)=O)N(C(=O)c2ccccc2)C3)c1 (stereo partly specified)	21.0%	16.9µM*	4.7%	3.0%	/	/
Fc1ccc(-c2nc3c(Cl)cc(C(F)(F)F)cn3c2Cl)cc1	0.1%	?	16.4µM*	-0.5%	17.8µM*	-2.0%
C/C(=N/NC(=O)c1ccco1)c1ccc(NC(=O)c2ccc(Br)o2)cc1	?	?	13.0%	?	/	/
O=S(=O)(Nc1cccc(S(=O)(=O)N2CCCC2)c1)c1ccc(Cl)s1	-4.5%	/	-0.7%	1.2%	/	/
COc1ccc(N2CC(O)=C(c3nc(-c4ccccc4)cs3)C2=N)cc1	-3.0%	-4.1%	-1.9%	3.1%	/	/
Cc1cc(C(=O)N/N=C/c2c(C)nn(-c3ccccc3)c2C)c(C)o1	?	21.3µM*	8.2%	21.7%	/	/
O=c1c2oc3ccccc3c2n(Cc2ccccc2F)c(=O)n1Cc1ccccc1	/	-2.3%	/	/	/	/
COc1ccc(CCN2C(=O)CN(C3CCC(C)CC3)C(=O)C2c2ccc(OC(C)C)c(OC)c2)cc1OC (stereo unspecified)	/	1.2%	/	/	/	/
COc1cccc(NC(=O)c2ccc3c(c2)C(=O)N(CC2CCCO2)C3=O)c1 (stereo unspecified)	0.4%	16.9µM*	3.0%	3.1%	/	/
Cc1ccc(-n2c3c(c(=O)[nH]c2=O)C(NC(=O)C(C)(C)C)(C(F)(F)F)C(=O)N3)cc1 (stereo unspecified)	/	-1.0%	/	/	-2.7%	/
O=[N+]([O-])c1cccc(-c2nc(-c3ccncc3)no2)c1	?	?	?	?	16.7%	-11.4%
CCN1CCN(C(=S)c2ccc(OCC(=O)NCc3ccccc3)cc2)CC1	-1.9%	1.9%	0.1%	-0.3%	6.6%	0.6%
CCOc1ccc(NC(=O)c2nccnc2CO)cc1	2.82µM*	9.53µM*	?	1.41µM*	8.91µM*	7.94µM*
COc1ccc(N/C=C/C(=O)C(C)(C)C)cc1	-3.5%	12µM*	10.0%	-0.3%	/	3.6%
COc1cccc(NC(=S)N2CCC(c3ccc(C)cc3)C2)c1 (stereo unspecified)	?	13.5µM*	6.7%	29.4%	/	/
Cc1ccc2nc(C)/c(=N\O)c(C)nc2c1	-6.0%	?	?	2.5%	3.7%	-5.6%
COC(=O)N1C(C)=Cc2ccccc2C1C/C(C)=C/C(C)=O (stereo unspecified)	/	/	/	/	-11.7%	1.3%
COc1ccc(-c2nnc(NC(=O)c3cc(C)on3)s2)cc1	-1.0%	12µM*	?	8.9%	?	0.6%
CCCc1nc2ccc(NC(=O)c3ccco3)cc2c(=O)n1Cc1ccc(Cl)cc1	8.9%	-16.3%	-6.6%	7.1%	-8.1%	1.5%
CCCOc1ccc(-c2csc(N)n2)cc1[N+](=O)[O-]	2.82µM*	10.7µM*	?	?	11.2µM*	0.8%
CCOc1ccc(OCc2ccc(C(=O)N3N=C(C(F)F)CC3(O)C(F)F)o2)cc1 (stereo unspecified)	3.98µM*	-0.9%	1.8%	27.6%	?	-5.9%
O=C(Nc1ccc(-c2csnn2)cc1)C(Cl)(Cl)Cl	0.2%	-19.1%	0.2%	4.2%	/	/
CCOc1ccc(C(=O)Nc2ccc(N3CCN(C)CC3)cc2)cc1	14.5%	12µM*	9.4%	14.8%	/	/
c1ccc(CSCc2cn3ccsc3n2)cc1	2.82µM*	26.9µM*	16.4µM*	?	12.6µM*	2.1%
CCc1cccc(NC(=O)C2CCCN(c3ncnc4onc(-c5ccc(F)cc5)c34)C2)c1 (stereo unspecified)	/	0.5%	/	/	/	/
SMILES	Rab9 prom act	FLuc modulator	ELG1 genotoxic	NPC1 promoter act	SMN2 splice enh	Luc counter
O=C(OCc1ccc(COC(=O)c2ccc(O)cc2)cc1)c1ccc(O)cc1	-5.8%[1.84 µM]	-5.5%	-7.9%	3.2%	/	/
Cc1ccc(/C=N/NC(=O)c2ccc3nc[nH]c3c2)s1	24.3%	?	9.9%	13.4%	-8.4%	-5.8%
C#CCN1C(=O)S/C(=C/C=C/c2ccc(N(C)C)cc2)C1=O	2µM*	2.69µM*	9.2µM*	3.16µM*	7.08µM*	-22.8%
Cc1sc2ncnc(N/N=C/c3ccc(O)cc3)c2c1C	-5.8%	19µM*	8.0%	-7.1%	-0.1%	0.5%
Cc1ccccc1OCC(=O)OCC(=O)Nc1ccc2c(c1)OCO2	/	/	2.3%	/	/	/
COc1ccc(C(=O)NOCc2ccccc2)cc1	?	1.9µM*	?	?	/	/
Cc1cc(C(=O)COC(=O)c2cnccn2)c(C)n1-c1ccc(Br)cc1	/	/	-1.5%	/	/	/
COc1cccc(/C=N/N2C(=O)NC3(CCCCC3)C2=O)c1O	-3.2%	13.5µM*	2.1%	0.1%	-10.1%	-4.9%
CC(=O)c1c(C)[nH]c(C(=O)Nc2cccc(S(=O)(=O)N(C)c3ccccc3)c2)c1C	-7.1%	-8.8%	-17.0%	-12.9%	/	/
O=c1oc(-c2ccccc2[N+](=O)[O-])nc2ccccc12	-0.7%	4.2%	-3.7%	-0.2%	33.2%	4.2%
O=C(N/N=C/c1ccccc1[N+](=O)[O-])c1ccc(CN2CCOCC2)cc1	5.2%	?	1.7%	2.6%	-1.1%[1.84 µM]	-3.6%
CN(C)/C=C/C(=O)/C=C/c1ccc(Cl)cc1	?	13.5µM*	?	?	12.6µM*	-14.3%
CNC(=O)/C(C#N)=C\c1ccc(CNS(=O)(=O)c2ccccc2)o1	6.0%	0.1%	-0.2%	-0.2%	-0.2%	-1.0%
O=S(=O)(Nc1ccc(-c2ccc(N3CCCC3)nn2)cc1)c1ccc(Cl)cc1	/	-6.2%	/	/	/	/
CCOC(=O)c1ccc2c(c1)sc1nc(-c3ccc(OCC)cc3)cn12	/	?	/	/	7.3%	/
CC(=O)Nc1ccc(NCC(=O)c2ccccc2)cc1	0.1%	15.1µM*	8.7%	-2.0%	/	/
Cc1nc(C(=O)NNC(=O)c2cccc(Cl)c2)c(C(F)(F)F)o1	0.2%	5.2%	0.2%	-2.7%	/	/
CCc1cc(=O)oc2cc(OCc3ccc(C(=O)O)o3)ccc12	?	26.9µM*	17.3%	?	/	/
COc1ccc(NC(=O)/C=C/c2ccc(Cl)cc2)cc1	2.51µM*	/	/	2.06µM*	11.2µM*	?
COc1ccc(SCc2cc(=O)c3cc(Cl)ccc3[nH]2)cc1	/	3.6%	/	/	/	/
CCn1nc(C(=O)N[C@@H](CCSC)c2nc3ccccc3[nH]2)c2ccccc2c1=O	0.0%	10.7µM*	15.5%	2.0%	17.8%	12.7%
COc1ccc(-c2cn3nc(N4CCCC(C(=O)Nc5ccc(Cl)cc5C)C4)sc3n2)cc1 (stereo unspecified)	/	-4.4%	/	/	/	/
Cc1sc2ncnc(N/N=C/c3ccccc3O)c2c1C	-12.1%	21.3µM*	?	6.1%	-81.0%	-2.0%
CC(C)c1ccc(NC(=O)c2ccc(Br)o2)cc1	0.631µM*	2.13µM*	?	0.891µM*	2.51µM*	-9.8%
